Bioassay records (PubChem BioAssay)
PINK1 expr mod – A Quantitative High throughput Screen to Identify Chemical Modulators of PINK1 Expression | PINK1 immunofluorescence, high-content cytometry, 24 h | Potency, µM (top dose mostly 76.6 µM), inactives show at the top dose activation (PINK1 increase), hits mostly activators | 410,000 tested, 0.2% active | AID 624263, 2012; active = well fitted activation curve with a large enough effect; inconclusive = small, poorly fitted or top-dose-only effect; cell line not stated here; note: % of control where 0% means no effect; nearly all actives have a fitted effect of over 65% in size
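Readout is PINK1 immunofluorescence, quantified alongside mitochondrial, cell and nuclear markers by laser-scanning microplate cytometry. Cells from a stable line were exposed to compound titrations (5 concentrations) for 24 hours, with CCCP controls.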
KB-3-1 tox – qHTS assay for MDR1-selective chemotherapeutics: Primary screen using the parental adenocarcinoma cell KB-3-1 | KB-3-1 viability, CellTiter-Glo ATP luminescence, 72 h | Potency, µM (series often up to 46.1 µM), most hits filed as cytotoxic | 400,000 tested, 1.4% active | AID 1347075, 2019; note: % is set by controls: 0 for no effect and ±100 for the full control effect; nearly all actives have a fitted effect of over 60% in size
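KB-3-1 cells, DMEM (no phenol red) + 10% FBS; compound by pin transfer, 72 h, 37 °C. Readout: CellTiter-Glo luminescence after 10 min. Data normalized, curve-fitted.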
SW480 rerep – A quantitative high throughput screen for small molecules that induce DNA re-replication in SW480 colon adenocarcinoma cells; 340,000 tested, 1.8% active; AID 624297, 2012; Potency, µM (series often up to 46.1 µM), inactives show at the highest dose re-replication activation, actives largely listed as activators; SW480 DNA re-replication, Hoechst DNA content imaging, 48 h; note: % of control where 0% means no effect; nearly all actives have a fitted effect of over 55% in size
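Quantitative HTS format with DMSO vehicle controls; 48 hr drug incubation at 37 C, then 40 min Hoechst staining and scanning imager measurement at 405 nm excitation.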
PTAP TSG101 blk – qHTS Assay for Iinhibitors of HIV-1 Budding by Blocking the Interaction of PTAP/TSG101; AID 493005, 2010; Potency, µM (titrated, usually from 115 µM), for inactives: at the top dose activity change, negative = inhibition, actives largely listed as inhibitors; 340,000 tested, under 10 active; Tumor susceptibility gene 101 protein (Homo sapiens), Q99816; Fluorescence polarization, FITC-PTAP peptide / Tsg101 binding; active = well fitted inhibition curve with a large enough effect in the main read-out, with a control signal flat, not every such curve was filed as active; inconclusive = small, poorly fitted or top-dose-only effect, or effect the other way, or a change in a side signal; inactive = no such curve, though single readings can be large or run the other way; note: % of control where 0% means no effect
Target sequence (Q99816 whole entry, looked up): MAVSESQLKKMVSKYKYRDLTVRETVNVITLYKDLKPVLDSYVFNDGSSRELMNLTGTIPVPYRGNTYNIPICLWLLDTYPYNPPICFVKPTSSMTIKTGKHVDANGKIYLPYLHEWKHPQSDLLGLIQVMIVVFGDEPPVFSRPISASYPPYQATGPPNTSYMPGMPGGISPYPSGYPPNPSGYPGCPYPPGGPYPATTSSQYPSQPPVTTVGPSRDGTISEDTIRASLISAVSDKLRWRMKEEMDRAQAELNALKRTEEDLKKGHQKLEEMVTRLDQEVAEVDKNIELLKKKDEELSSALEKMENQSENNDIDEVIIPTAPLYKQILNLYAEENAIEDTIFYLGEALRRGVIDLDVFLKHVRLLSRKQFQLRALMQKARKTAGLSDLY
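FP read-out: FITC-PTAP peptide, 50 nM final, binding Tsg101 binding domain, 10 uM final; 20 min, r.t.; 10 mM HEPES pH 7.5, 0.15 M NaCl, 0.01% Tween 20, 3 mM EDTA, 0.1 mM TCEP.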
KB-V1 cytotox – qHTS assay for MDR1-selective chemotherapeutics: Primary screen using the drug-selected MDR subline cells KB-V1. 400,000 tested, 3.4% active. AID 1347076, 2019. Potency, µM (titrated, usually from 46.1 µM), usual class: cytotoxic. KB-V1 MDR cells viability, CellTiter-Glo, 72 h; note: % is set by controls: 0 for no effect and ±100 for the full control effect; nearly all actives have a fitted effect of over 60% in size
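Luminescent ATP read-out (CellTiter-Glo, 10 min) measures survival of drug-selected KB-V1 MDR cells after 72 h, 37 degrees C compound exposure. Medium: phenol-red-free DMEM, 10% FBS. Values from fitted concentration-response curves.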
MCF10A rerep – A quantitative high throughput screen for small molecules that induce DNA re-replication in MCF 10a normal breast cells. MCF 10A DNA re-replication, Hoechst nuclear intensity, 48 h. Potency, µM (doses to about 46.1 µM), for the others: top-dose activity, positive = re-replication, hits mostly activators. 350,000 tested, 2.9% active; note: % of control where 0% means no effect; nearly all actives have a fitted effect of over 50% in size
Active calls of the source: *; i = inactive; ? = inconclusive; . = no result shown; [ ] = another dose, or the depositor's remark. An excerpt weighted towards active compounds, which were near 6.8% of everything screened. Unless noted, calls come from the whole dose curve; as a rule, active = well fitted curve in the direction sought with a large enough effect; inconclusive = small, poorly fitted or top-dose-only effect, or another doubt; inactive = no such curve, though single readings can be large; an effect the other way counts as inactive or inconclusive. Potency is the fitted concentration of half-maximal effect.

SMILES	PINK1 expr mod	KB-3-1 tox	SW480 rerep	PTAP TSG101 blk	KB-V1 cytotox	MCF10A rerep
COc1ccc(NC(=O)Nc2nnc(SCC(=O)Nc3cccc(C)c3C)s2)cc1	0%	.	.	.	.	.
Nc1c(Cl)ncnc1N1CCN(c2ncnc(Cl)c2N)CC1	1%	i	0.23µM*	-1%	i	0%
COc1cccc(NC(=O)CN2CCCN(S(=O)(=O)c3ccc(Br)cc3)CC2)c1	0%	i	.	.	i	.
COc1ccc(-c2oc(=O)c3cc(OC)c(OC)cc3c2C#CC2(O)CCCCC2)cc1	2%	i	-11%[9.22 µM]	-19%	?	2.1µM*
Cc1cccc(NC(=O)CN2CCN(CC(=O)NCc3ccc(Cl)cc3Cl)CC2)c1C	5%	i	-4%	1%	3.7µM*	-6%
COCCOC(=O)c1[nH]c2c(c1C)C(=O)CC(c1ccc(N(C)C)cc1)C2 (stereo unspecified)	0%	i	-3%	1%	i	8%
Cc1cnc(NC(=O)C2CC(=O)N(c3ccc4c(c3)OCCO4)C2)s1 (stereo unspecified)	6%	i	-3%	-4%	15µM*	2%
CCOc1cc(/C=C2/SC(=O)N(CC(=O)N3CCc4ccccc4C3)C2=O)ccc1OCC(=O)O	-1%	i	-12%	-3%	i	5%
c1ccc2c(-c3c[nH]c4ccccc34)c3ccccc3nc2c1	3%	i	?	-5%	i	8.2µM*
CCc1ccc(NC(=O)c2ccc3c(c2)c(C)c(C)n3Cc2ccccc2)cc1	4%	?	.	.	8.2µM*	.
COc1ccc(CC(=O)NCC(c2ccc(N(C)C)cc2)N2CCOCC2)cc1OC (stereo unspecified)	-1%	i	.	.	i	.
Fc1ccc(-c2cc(-c3ccc(F)cc3)c3c(n2)-c2cc(F)ccc2OC3)cc1	1%	i	.	.	i	.
CCOC(=O)c1c(N)n(-c2ccc(C)c(C)c2)c2nc3ccccc3nc12	-1%	i	.	.	i	.
C=CCN1C(=O)C(CC(=O)Nc2ccc(OC)cc2)N(Cc2ccco2)C1=S (stereo unspecified)	-3%[38.3 µM]	i	0%	-6%	21µM*	-3%
O=C1CSC(=S)N1Cc1cccnc1	9%	4.6µM*	25%	-2%	2.9µM*	3.3µM*
COc1ccc(C2CC(c3ccc(Cl)cc3)=NN2c2ccc(S(N)(=O)=O)cc2)cc1 (stereo unspecified)	7%	?	0.82µM*	0%	i	?
COc1ccc(NC2=C(c3ccc(OC)cc3)C(=O)c3ccccc32)cc1	9%	i	-13%	2%	5.2µM*	-5%
Cc1cccc(-c2nn(-c3ccccc3)cc2C(=O)N2CCN(C3CCS(=O)(=O)C3)CC2)c1 (stereo unspecified)	1%	i	0%	0%	16µM*	1%
COc1cc(=O)n2c(c1C(=O)NCc1nonc1C)CCN(C(=O)c1cccc(C)c1C)CC2	0%	.	.	.	.	.
CC(C)(C)c1ccc(CSc2nnc(-c3ccccn3)n2Cc2ccco2)cc1	-2%	?	?	0%	i	16µM*
Cc1cccc2c1-c1sc(C(=O)NCCCN3CCCC(C)C3)cc1CO2 (stereo unspecified)	0%	i	18µM*	-1%	i	23µM*
Cc1cccc(N(CC(=O)NCc2ccccc2)S(C)(=O)=O)c1C	0%	i	.	.	i	.
c1coc(-c2nnc(-c3ccco3)nn2)c1	-1%	i	4µM*	0%	i	-16%
CCN(CC)S(=O)(=O)c1cccc(-c2nnc(SCCCC(=O)c3ccccc3)o2)c1	.	i	-1%	2%	?	21%
